Several values for one entry are separate records, joined by “and”; a condition that tells them apart may be missing. Equal values may be shown once.

Assay [1] deals with Mast/stem cell growth factor receptor Kit (Homo sapiens) (UniProt P10721). Particulars: at 1 µM.
Assay [2] relates to Mast/stem cell growth factor receptor Kit (Homo sapiens), P10721 [D816V]. Particulars: at 0.1 µM.
The test system is the same in assay [3]. Conditions: at 1 µM.
Assay [4] has as its system Mast/stem cell growth factor receptor Kit (Homo sapiens), P10721 [T670I]. Conditions: at 0.1 µM.
Assay [5] shares this test system. Particulars: at 1 µM.
In assay [6] the test system is Mast/stem cell growth factor receptor Kit (Homo sapiens), P10721 [V560G]. Conditions: at 0.1 µM.
Sequence of Mast/stem cell growth factor receptor Kit (Homo sapiens), P10721 [V560G] (P10721 whole entry V560G): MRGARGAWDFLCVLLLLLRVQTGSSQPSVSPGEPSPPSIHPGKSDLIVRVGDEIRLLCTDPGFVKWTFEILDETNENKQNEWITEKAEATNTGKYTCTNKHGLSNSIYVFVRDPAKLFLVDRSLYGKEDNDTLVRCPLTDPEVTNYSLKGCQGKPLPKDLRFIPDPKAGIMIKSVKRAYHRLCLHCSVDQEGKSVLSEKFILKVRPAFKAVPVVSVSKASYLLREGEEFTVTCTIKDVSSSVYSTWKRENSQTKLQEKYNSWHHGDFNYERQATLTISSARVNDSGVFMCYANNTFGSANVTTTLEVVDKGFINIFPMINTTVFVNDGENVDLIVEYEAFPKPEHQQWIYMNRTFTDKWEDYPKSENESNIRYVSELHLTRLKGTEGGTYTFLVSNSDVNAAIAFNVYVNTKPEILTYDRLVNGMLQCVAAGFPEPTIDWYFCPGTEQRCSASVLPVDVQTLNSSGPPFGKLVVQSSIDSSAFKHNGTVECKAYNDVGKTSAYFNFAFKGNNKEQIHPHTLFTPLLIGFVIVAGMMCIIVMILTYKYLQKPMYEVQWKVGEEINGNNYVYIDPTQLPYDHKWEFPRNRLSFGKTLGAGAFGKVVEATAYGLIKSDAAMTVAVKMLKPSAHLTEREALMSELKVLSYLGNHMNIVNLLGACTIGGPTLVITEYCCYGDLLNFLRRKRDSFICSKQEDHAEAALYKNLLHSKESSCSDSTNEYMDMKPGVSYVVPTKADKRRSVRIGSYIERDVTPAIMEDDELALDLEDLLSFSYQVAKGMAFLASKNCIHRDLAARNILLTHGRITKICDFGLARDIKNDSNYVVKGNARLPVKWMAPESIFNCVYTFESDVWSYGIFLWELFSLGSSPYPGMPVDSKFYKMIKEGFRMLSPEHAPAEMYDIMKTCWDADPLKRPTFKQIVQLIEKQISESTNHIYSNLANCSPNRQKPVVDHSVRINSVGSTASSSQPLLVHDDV
The test system is the same in assay [7]. Conditions: at 1 µM.
Assay [8] has as its target Tyrosine-protein kinase Lck (Homo sapiens) (UniProt P06239). Conditions: at 0.1 µM.
Assay [9] shares this target. Conditions: at 1 µM.
Assay [10] has as its target Leukocyte tyrosine kinase receptor (Homo sapiens) (UniProt P29376). Particulars: at 0.1 µM.
For assay [11] the target is unchanged. Conditions: at 1 µM.
The target in assay [12] is Tyrosine-protein kinase Lyn (Homo sapiens) (UniProt P07948). Conditions: at 0.1 µM.
Sequence of Tyrosine-protein kinase Lyn (Homo sapiens) (P07948 2-512 limits assumed): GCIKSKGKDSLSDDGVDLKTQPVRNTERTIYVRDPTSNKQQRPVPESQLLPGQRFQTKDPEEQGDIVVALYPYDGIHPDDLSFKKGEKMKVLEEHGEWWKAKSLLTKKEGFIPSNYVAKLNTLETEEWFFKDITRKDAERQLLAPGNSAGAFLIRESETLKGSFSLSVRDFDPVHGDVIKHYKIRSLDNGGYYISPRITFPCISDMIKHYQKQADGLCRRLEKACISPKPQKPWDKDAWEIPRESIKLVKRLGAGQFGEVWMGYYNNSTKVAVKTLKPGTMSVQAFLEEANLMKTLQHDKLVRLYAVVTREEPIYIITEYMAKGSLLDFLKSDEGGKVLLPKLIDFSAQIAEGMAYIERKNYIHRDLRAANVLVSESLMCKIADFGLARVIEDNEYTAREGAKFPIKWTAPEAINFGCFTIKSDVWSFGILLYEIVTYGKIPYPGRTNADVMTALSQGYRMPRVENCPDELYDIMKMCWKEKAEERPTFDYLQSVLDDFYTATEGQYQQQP
The target is the same in assay [13]. Conditions: at 1 µM.
For assay [14] the target is unchanged. Particulars: at 0.1 µM. The source holds these as a separate data set.
Assay [15] shares this target. Conditions: at 1 µM. The source holds these as a separate data set.
For assay [16], the target named is T1, Tyrosine-protein kinase Mer (Homo sapiens) (UniProt Q12866).
T1 sequence (whole entry): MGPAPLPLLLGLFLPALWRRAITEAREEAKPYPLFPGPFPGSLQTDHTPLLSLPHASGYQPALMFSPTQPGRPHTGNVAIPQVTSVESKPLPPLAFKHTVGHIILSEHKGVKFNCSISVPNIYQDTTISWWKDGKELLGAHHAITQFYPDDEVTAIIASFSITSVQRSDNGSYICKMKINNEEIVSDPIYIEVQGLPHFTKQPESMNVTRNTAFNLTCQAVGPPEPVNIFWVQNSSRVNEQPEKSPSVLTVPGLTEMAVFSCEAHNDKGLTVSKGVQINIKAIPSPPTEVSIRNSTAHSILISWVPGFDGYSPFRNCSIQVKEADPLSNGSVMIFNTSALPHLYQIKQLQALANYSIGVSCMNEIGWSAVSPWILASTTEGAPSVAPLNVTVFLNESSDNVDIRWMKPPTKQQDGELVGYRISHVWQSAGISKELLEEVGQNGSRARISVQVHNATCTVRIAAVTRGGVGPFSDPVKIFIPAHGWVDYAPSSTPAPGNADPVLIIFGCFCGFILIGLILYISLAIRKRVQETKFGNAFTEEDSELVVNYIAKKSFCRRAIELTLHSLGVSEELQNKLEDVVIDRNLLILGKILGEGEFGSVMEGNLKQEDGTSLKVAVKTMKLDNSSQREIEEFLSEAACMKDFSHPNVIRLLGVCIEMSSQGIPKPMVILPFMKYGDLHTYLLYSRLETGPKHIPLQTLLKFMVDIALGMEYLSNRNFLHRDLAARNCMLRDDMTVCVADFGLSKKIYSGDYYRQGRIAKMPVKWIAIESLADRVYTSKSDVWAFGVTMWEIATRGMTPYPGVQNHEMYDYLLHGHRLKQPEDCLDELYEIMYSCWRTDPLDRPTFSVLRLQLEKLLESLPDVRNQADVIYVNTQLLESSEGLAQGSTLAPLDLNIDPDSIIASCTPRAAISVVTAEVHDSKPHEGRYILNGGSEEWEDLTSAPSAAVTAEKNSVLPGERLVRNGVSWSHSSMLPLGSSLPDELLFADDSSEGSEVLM
Conditions: at 0.1 µM.

Assay [17] has as its target T1, Tyrosine-protein kinase Mer (Homo sapiens). Conditions: at 1 µM.
The target in assay [18] is Hepatocyte growth factor receptor (Homo sapiens) (UniProt P08581). Particulars: at 0.1 µM.
Sequence of Hepatocyte growth factor receptor (Homo sapiens) (P08581 whole entry): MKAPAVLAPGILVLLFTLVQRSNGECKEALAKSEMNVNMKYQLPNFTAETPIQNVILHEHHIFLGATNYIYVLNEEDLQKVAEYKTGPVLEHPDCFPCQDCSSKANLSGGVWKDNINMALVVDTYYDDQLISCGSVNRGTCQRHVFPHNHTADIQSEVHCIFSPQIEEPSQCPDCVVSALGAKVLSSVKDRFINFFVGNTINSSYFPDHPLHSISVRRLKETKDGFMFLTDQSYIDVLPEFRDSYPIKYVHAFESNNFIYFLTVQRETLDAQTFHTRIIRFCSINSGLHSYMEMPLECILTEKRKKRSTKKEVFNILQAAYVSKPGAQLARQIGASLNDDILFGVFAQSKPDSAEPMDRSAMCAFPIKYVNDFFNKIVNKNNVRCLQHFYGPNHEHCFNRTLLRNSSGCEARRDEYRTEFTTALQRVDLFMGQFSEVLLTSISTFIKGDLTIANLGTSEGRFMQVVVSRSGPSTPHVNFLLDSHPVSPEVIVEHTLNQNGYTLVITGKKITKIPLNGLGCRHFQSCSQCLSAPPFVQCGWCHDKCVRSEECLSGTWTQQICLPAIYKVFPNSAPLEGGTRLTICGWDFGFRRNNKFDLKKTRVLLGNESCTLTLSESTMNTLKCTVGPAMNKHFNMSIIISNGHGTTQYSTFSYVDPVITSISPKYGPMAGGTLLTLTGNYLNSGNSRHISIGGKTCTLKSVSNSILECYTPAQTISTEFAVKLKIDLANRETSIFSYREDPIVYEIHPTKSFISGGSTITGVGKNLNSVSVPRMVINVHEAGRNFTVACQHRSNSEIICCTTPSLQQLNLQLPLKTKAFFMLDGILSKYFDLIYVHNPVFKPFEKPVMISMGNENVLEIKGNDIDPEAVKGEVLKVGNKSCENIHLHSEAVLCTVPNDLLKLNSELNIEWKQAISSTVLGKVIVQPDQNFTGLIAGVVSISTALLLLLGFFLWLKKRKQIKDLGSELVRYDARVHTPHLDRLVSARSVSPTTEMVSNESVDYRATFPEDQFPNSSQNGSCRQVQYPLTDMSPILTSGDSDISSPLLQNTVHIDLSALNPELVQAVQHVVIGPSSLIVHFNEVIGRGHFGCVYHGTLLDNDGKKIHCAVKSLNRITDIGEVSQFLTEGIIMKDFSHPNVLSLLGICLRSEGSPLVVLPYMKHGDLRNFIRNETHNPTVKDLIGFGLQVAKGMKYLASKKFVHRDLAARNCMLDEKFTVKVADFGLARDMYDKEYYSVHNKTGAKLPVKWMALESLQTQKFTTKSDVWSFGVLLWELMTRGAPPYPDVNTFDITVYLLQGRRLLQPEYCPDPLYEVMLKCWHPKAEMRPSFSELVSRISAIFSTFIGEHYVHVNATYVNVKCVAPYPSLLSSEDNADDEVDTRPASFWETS
Assay [19] shares this target. Conditions: at 1 µM.
The target of assay [20] is T2, Muscle, skeletal receptor tyrosine-protein kinase (Homo sapiens) (UniProt O15146).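 Note: values are mean inhibition of MuSK from the GSK PKIS kinase screening panel.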
T2 sequence (whole entry): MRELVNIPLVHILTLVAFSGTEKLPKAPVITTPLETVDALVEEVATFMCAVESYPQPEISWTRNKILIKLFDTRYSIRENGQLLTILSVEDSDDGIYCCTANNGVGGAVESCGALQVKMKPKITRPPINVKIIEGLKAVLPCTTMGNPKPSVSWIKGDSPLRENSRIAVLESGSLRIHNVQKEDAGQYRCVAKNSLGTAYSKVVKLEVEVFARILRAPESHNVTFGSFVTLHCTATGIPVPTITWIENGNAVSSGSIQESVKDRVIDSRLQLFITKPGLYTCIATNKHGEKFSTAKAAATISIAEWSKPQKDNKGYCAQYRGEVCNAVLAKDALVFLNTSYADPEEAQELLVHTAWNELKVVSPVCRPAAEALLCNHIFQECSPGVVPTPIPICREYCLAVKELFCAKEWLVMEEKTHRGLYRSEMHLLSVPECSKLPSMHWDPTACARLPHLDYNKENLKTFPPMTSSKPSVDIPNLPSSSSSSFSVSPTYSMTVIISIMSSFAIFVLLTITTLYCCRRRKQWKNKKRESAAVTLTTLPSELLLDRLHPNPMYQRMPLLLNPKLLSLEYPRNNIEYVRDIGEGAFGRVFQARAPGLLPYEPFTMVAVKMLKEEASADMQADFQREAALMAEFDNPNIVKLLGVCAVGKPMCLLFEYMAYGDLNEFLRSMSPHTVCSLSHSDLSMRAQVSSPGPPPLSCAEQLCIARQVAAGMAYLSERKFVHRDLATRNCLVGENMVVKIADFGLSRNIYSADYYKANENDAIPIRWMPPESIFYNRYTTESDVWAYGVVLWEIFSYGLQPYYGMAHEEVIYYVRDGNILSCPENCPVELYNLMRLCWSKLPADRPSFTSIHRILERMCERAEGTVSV
Conditions: at 0.1 µM.

Sequence of Mast/stem cell growth factor receptor Kit (Homo sapiens), P10721 [D816V] (P10721 whole entry D816V): as the sequence (P10721 whole entry V560G) above, with G560V, D816V counted along it
Sequence of Tyrosine-protein kinase Lck (Homo sapiens) (P06239 2-509 limits assumed): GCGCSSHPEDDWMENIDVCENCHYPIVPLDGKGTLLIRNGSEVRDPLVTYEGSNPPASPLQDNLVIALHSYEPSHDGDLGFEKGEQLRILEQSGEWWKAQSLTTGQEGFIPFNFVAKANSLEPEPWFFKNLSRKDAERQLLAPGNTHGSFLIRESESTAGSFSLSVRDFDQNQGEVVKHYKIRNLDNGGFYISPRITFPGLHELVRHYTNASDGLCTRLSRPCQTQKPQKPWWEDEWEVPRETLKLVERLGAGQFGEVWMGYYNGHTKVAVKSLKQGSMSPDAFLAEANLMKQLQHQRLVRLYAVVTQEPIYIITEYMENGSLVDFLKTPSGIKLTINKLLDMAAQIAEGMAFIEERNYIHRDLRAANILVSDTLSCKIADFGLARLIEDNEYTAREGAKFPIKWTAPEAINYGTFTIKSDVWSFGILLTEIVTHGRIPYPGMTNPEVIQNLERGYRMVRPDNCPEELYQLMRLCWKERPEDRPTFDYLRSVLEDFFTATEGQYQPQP
Sequence of Mast/stem cell growth factor receptor Kit (Homo sapiens) (P10721 whole entry): as the sequence (P10721 whole entry V560G) above, with G560V counted along it
Sequence of Mast/stem cell growth factor receptor Kit (Homo sapiens), P10721 [T670I] (P10721 whole entry T670I): as the sequence (P10721 whole entry V560G) above, with G560V, T670I counted along it
Sequence of Leukocyte tyrosine kinase receptor (Homo sapiens) (P29376 whole entry): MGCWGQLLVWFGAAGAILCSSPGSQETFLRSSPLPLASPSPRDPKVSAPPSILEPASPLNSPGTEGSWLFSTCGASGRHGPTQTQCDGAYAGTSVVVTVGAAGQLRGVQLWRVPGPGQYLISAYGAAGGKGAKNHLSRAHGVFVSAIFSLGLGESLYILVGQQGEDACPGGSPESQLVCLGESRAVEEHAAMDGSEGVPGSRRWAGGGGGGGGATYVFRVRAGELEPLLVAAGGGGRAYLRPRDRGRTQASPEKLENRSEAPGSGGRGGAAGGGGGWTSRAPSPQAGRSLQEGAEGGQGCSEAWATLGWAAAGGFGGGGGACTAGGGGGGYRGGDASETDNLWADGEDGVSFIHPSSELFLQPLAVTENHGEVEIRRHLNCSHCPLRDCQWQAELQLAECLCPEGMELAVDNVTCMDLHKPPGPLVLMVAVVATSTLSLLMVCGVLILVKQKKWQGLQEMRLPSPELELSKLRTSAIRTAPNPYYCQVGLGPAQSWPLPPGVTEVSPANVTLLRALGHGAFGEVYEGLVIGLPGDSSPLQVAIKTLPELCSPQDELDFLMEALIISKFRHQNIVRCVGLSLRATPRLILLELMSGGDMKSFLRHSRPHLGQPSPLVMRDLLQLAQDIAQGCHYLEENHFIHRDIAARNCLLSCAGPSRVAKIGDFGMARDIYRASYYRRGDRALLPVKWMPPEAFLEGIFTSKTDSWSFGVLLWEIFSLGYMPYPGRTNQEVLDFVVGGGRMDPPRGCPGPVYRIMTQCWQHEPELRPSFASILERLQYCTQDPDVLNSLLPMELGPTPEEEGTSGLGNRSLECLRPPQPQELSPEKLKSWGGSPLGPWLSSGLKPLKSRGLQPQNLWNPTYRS

For the molecule `COC(=O)Nc1nc2ccc(Oc3ccc(NC(=O)Nc4cc(C(F)(F)F)ccc4F)cc3)cc2s1`, the inhibition in assay [1] is 73.9%; in assay [2], -1.16%; in assay [3], -0.29%; in assay [4], 14.4%; in assay [5], 46.7%; in assay [6], 19.8%. In addition, the inhibition is 73.7% in assay [7]; 15.2% in [8]; 47.1% in assay [9]; 1.83% in [10]; 2.2% in [11]; 28.7% in assay [12]. The inhibition amounted to 70.5% in [13]; 22.6% in assay [14]; 66.5% in assay [15]; 0.03% in [16]; 4.8% in assay [17]; 9.69% in assay [18]. Moreover, the inhibition came to 34.6% in assay [19] and 76.3% in [20].
Turning to `c1ccc(-c2n[nH]cc2-c2ccnc(-c3ccc(OCCn4ccnc4)cc3)c2)nc1`, the inhibition in assay [1] turned out to be 11.4%; in assay [2], 3.19%; in assay [3] it was 19.5%; in assay [4], 1.86%; in assay [5] it was 3.3%; in assay [6], 1.49%. Also, the inhibition turned out to be 4.59% in [7]; 0.89% in assay [8]; 12.7% in assay [9]; 0.8% in [10]; 2.53% in [11]; 2.2% in [12]. Besides, the inhibition worked out at 16.3% in assay [13]; 0.89% in assay [14]; 12.3% in assay [15]; 0.8% in assay [16]; 2.68% in assay [17]; 4.9% in assay [18]. In addition, the values for the inhibition in [19] and in [20] were 0.98% and 0.34%, respectively.
Take `Cc1nnc(-c2cccc(-c3ccc(C(=O)NCC4CC4)cc3)c2)o1`: the inhibition in assay [1] is 9.77%; in assay [2], 1.04%; in assay [3], 7.79%; in [4], 5.46%; in assay [5] it was 5.66%; in [6] it was 0.29%. The inhibition is 2.8% in assay [7]; 2.77% in [8]; 2.64% in [9]; 4.15% in assay [10]; 4.76% in assay [11]; 7.2% in assay [12]. The inhibition in [13] is 5.98%; in assay [14] it was 3.09%; in assay [15], 5.48%; in assay [16], 0.22%; in [17], 0.56%; in assay [18] it was 3.78%. For the same molecule, the inhibition worked out at 7.87% in [19] and 2.8% in assay [20].
Take `COc1cccc(-n2ncc3c(N/N=C/c4ccc(C(=O)NCCN(C)C)cc4)ncnc32)c1`: the inhibition in assay [1] was determined as 65.8%; in assay [2], 7.1%; in assay [3], 15%; in [4], 6.62%; in assay [5], 52.3%; in assay [6] it was 2.06%. Moreover, the inhibition was 5.99% in assay [7]; 72.9% in assay [8]; 94.4% in assay [9]; 2.24% in assay [10]; 4.37% in [11]; 56.9% in assay [12]. The inhibition in assay [13] stood at 88.1%; in assay [14] it was 51%; in assay [15], 86.3%; in assay [16], 16.8%; in assay [17], 59.3%; in assay [18], 12.9%. For the same molecule, the inhibition was determined as 55.7% in assay [19] and 40.4% in assay [20].
Take `CN1CCC(C(=O)Nc2n[nH]c3nc(-c4ccc(O)cc4)c(Br)cc23)CC1`: the inhibition is 12.5% and 9.42% in assay [1]; 4.08% and -0.48% in assay [2]; 5.39% and 3.49% in assay [3]; 2.44% and 0.42% in [4]; 4.98% and 0.1% in assay [5]; -0.43% and 0.93% in assay [6]. Moreover, the inhibition was 0.37% and -0.64% in assay [7]; -0.45% and 3.18% in assay [8]; 7.96% and 12.4% in assay [9]; 11.7% and 9.83% in assay [10]; 50.1% and 45.5% in [11]; 4.2% and 2.89% in [12]. Also, the inhibition was 8.89% and 2.99% in assay [13]; 2.55% and 3.95% in assay [14]; 6.26% and 2.78% in assay [15]; 1.28% and 4.74% in assay [16]; 4.17% and 6.1% in assay [17]; 3.13% and 11.9% in [18]. The inhibition is 14.2% and 6.92% in assay [19]; 2.28% and 1.53% in assay [20].

The record behind these values is ChEMBL document CHEMBL1961873, “Compounds: GSK PKIS; Assays: Nanosyn kinase panel” (2012).
